These results are taken from PubChem BioAssay (NCI).

Test [1] in a line: NCI Yeast Anticancer Drug Screen. Data for the rad50 strain (AID 155).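 Note: 0% = growth of vehicle-only cultures of the same strain.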 As to conditions: S. cerevisiae rad50 strain growth inhibition; at 50.0 µM; stronger effect = higher value. A digest of the protocol: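 Inhibition values express reduced yeast growth in compound-treated cultures relative to vehicle-treated controls.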
The nature of test [2]: NCI Yeast Anticancer Drug Screen. Data for the mec2-1 strain (AID 157). Particulars: S. cerevisiae mec2-1 strain, at 50.0 µM, stronger effect = higher value. The method, boiled down: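 Mutant yeast (mec2-1) grown with compound; growth inhibition relative to vehicle control reported.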
Test [3] is described as follows: NCI Yeast Anticancer Drug Screen. Data for the sgs1 mgt1 strain (AID 161).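 Note: 0% = growth of cultures given vehicle only.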 Particulars: S. cerevisiae sgs1 mgt1 strain, at 50.0 µM, stronger effect = higher value. The method, boiled down: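 Percent growth inhibition was derived by comparing compound-exposed mutant yeast with vehicle-exposed cultures. The strain carries alterations in DNA damage repair.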
Test [4] in a line: NCI Yeast Anticancer Drug Screen. Data for the cln2 rad14 strain (AID 165).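 Note: 0% = growth equal to vehicle treated cultures.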 As to conditions: S. cerevisiae cln2 rad14 strain, at 50.0 µM, stronger effect = higher value. The method, boiled down: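 Readout is yeast growth inhibition versus vehicle-treated controls, using a strain with cln2 and rad14 alterations exposed to compound.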
Test [5] is described as follows: NCI Yeast Anticancer Drug Screen. Data for the bub3 strain (AID 167). As to conditions: S. cerevisiae bub3 mutant strain, at 50.0 µM, stronger effect = higher value. The method, boiled down: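 Steps: expose the mutant yeast strain to compound; grow alongside vehicle-treated cultures; measure growth; express inhibition against the vehicle cultures.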
Test [6] is described as follows: NCI Yeast Anticancer Drug Screen. Data for the mlh1 rad18 strain (AID 175). Particulars: S. cerevisiae mlh1 rad18 strain growth inhibition; at 50.0 µM; stronger effect = higher value. A digest of the protocol:
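Genetically defined yeast (DNA repair-deficient) exposed to compounds; growth inhibition determined relative to vehicle.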

This is part of a sample that, as a whole, favours compounds with a hit. Of some 79,000 tested, about 15% had one in any assay. A number with no mark means an inactive call. Calls of active or inactive are those of the source. Cut-off read from the data, not from the text of the source: active = growth inhibition above about 70%; inactive = the rest.

On to `C=CCCCCCCCCC(=O)Nc1cc(Cl)ccc1C`, for which the growth inhibition was -0.25% in test [1]; -5% in test [2]; -10.4% in test [3]; -22.9% in test [4]; -10.8% in test [5]; -2.7% in test [6].

In the case of `NCCNc1ncnc2ccccc12`, the growth inhibition was -13.1% in test [1]; 16.1% in test [2]; -1.75% in test [3]; -11.6% in test [4]; -1.35% in test [5]; -5.2% in test [6].

Take `CCOC(=O)C(C(=O)OCC)=c1sc(=C(C(=O)OCC)C(=O)OCC)s1`: the growth inhibition in test [1] is 20.2%; in test [2], 7.8%; in test [3] it was 17.1%; in test [4], 5.05%; in test [5], -2.5%; in test [6], 9.3%.

As to `CC(=O)Nc1ncc2ccccc2c1-c1ccc(NC(=O)CCCl)cc1`, the growth inhibition is -0.65% in test [1]; 19.4% in test [2]; 19.8% in test [3]; -1.3% in test [4]; 3.6% in test [5]; 12.8% in test [6].

On to `NC(=O)NNC(=O)Cc1ccccc1`, for which the growth inhibition in test [1] was 1.35%; in test [2], -0.25%; in test [3], -1.95%; in test [4], 0.55%; in test [5], -0.95%; in test [6], -3.45%.

Take `O=S(=O)(O)c1ccc(O)c2ncccc12`: the growth inhibition was 20.2% in test [1]; 16.4% in test [2]; 23.6% in test [3]; 21.4% in test [4]; 12.1% in test [5]; 25.9% in test [6].

For the molecule `CC1CN(c2ccc(Cl)cc2)CC(C)(C)OC(=O)O1` (stereo unspecified), the growth inhibition in test [1] is -12.2%; in test [2] it was -16.1%; in test [3] it was -10.6%; in test [4], 0.2%; in test [5], 5.45%; in test [6], -2.5%.

Take `Cc1ccc(N=NN(C)C)cc1NC(=O)NCC(=O)OC(C)(C)C`: the growth inhibition is 4.7% in test [1]; 8.7% in test [2]; 4.95% in test [3]; -31.6% in test [4]; 7.25% in test [5]; 7.8% in test [6].

As for `O=S(=O)(Oc1cccc2ccccc12)c1ccccc1`, the growth inhibition in test [1] was -2.7%; in test [2], -2.5%; in test [3], -5.05%; in test [4], -5.45%; in test [5] it was 0.95%; in test [6] it was 8.4%.

`C/C(=N\N=C(/C)c1ccc(C)cc1)c1ccc(C)cc1`: the growth inhibition in test [1] was 10.7%; in test [2] it was -30.3%; in test [3], 20.1%; in test [4] it was 6.1%; in test [5] it was 2.45%; in test [6], 3.7%.

On to `COc1cc(C(=O)NC(CCN)(c2ccccc2)c2ccccc2)cc(OC)c1OC`, for which the growth inhibition is -2.55% in test [1]; 30.4% in test [2]; 14.4% in test [3]; 10.4% in test [4]; 43.2% in test [5]; 29.8% in test [6].

Regarding `CC1=C(c2cc(C(=O)Nc3nccs3)nc(NC#N)n2)Sc2ccccc2N1`, the growth inhibition in test [1] was -9.2%; in test [2], 5.4%; in test [3] it was -8.65%; in test [4], 15.2%; in test [5], 4.5%; in test [6], 10.3%.

For the molecule `COC(=O)CCCC(=O)NC1=C(NCc2ccccc2)C(=O)c2ccccc2C1=O`, the growth inhibition in test [1] is 10.1%; in test [2] it was 12.3%; in test [3], 33.6%; in test [4], 13.8%; in test [5] it was 32.1%; in test [6], -0.35%.

`CC[N+](C)(CC)Cc1ccccc1[N+](=O)[O-]`: the growth inhibition is -32.8% in test [1]; -47.3% in test [2]; -25.9% in test [3]; 2.85% in test [4]; -38.8% in test [5]; -28.6% in test [6].

Take `C/C(N=NC(=S)N1CCCCC1)=C1\C=CC=CN1O`: the growth inhibition in test [1] was 10.8%; in test [2] it was -6.8%; in test [3], 53.8%; in test [4], 97.8% (active); in test [5], 43.2%; in test [6] it was 22.1%.

In the case of `Nc1cc(Cl)c([N+](=O)[O-])cc1O`, the growth inhibition in test [1] was 6.2%; in test [2], 18.4%; in test [3] it was 5.55%; in test [4] it was -66.2%; in test [5] it was 5.05%; in test [6] it was -12%.

For the molecule `C[N+](C)(C)C12CCCC1S(=O)(=O)C2` (stereo unspecified), the growth inhibition is 4.95% in test [1]; 4.25% in test [2]; 9.3% in test [3]; -7.5% in test [4]; -7.45% in test [5]; 16.6% in test [6].

`CCCCCCCCC/C=C\C(=O)O`: the growth inhibition in test [1] was 4.6%; in test [2], -12.5%; in test [3] it was 10.2%; in test [4], -22.9%; in test [5] it was -13.8%; in test [6], 37%.

For the molecule `COc1ccc(Nc2nc3ccccc3nc2C(=O)O)cc1OC`, the growth inhibition in test [1] is -23.9%; in test [2] it was 12.1%; in test [3] it was -9.6%; in test [4], 6.15%; in test [5], 26.1%; in test [6], -33.8%.

Turning to `CCCNC(=O)N1C(=O)c2ccccc2S1(=O)=O`, the growth inhibition in test [1] was -26.8%; in test [2], -7.2%; in test [3], 7.85%; in test [4], -26.1%; in test [5] it was -14.1%; in test [6], -22.6%.

For the molecule `Cc1ccccc1C1OC2=C(Nc3ccc([N+](=O)[O-])cc3N2)C1=O` (stereo unspecified), the growth inhibition is 37.5% in test [1]; 21.4% in test [2]; 38% in test [3]; 20.2% in test [4]; 27.2% in test [5]; 45.6% in test [6].
